Test results taken from PubChem BioAssay (NCI).
This is part of a sample that, as a whole, favours compounds with a hit. Of some 83,000 tested, about 20% had one in any assay.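 For each line, cells grew in 96-well plates with the test compound present at a single concentration for 48 hours.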 Active and inactive are the calls of the source. How the source made its calls: active means growth percent below 10; inactive means the rest.

Tested on: SK-MEL-2 melanoma
Assay: NCI-60 one-dose screen, 48 h (100 = growth as untreated, 0 = no growth, -100 = all killed)
Details: 10 µM unless noted

SMILES	growth
O=C1Nc2ccccc2/C1=C\c1cccc(/C=C2/C(=O)Nc3ccccc32)n1	-34% (active)
COc1ccc(/C=N/NC(=O)c2cccc3cc[nH]c23)cc1O	52.3% (inactive)
CCN1C(=O)N(CC)C2C1NN=c1s/c(=C3\C(=O)Nc4ccccc43)c(=O)n12 (stereo unspecified)	37.6% (inactive)
CC(C)(O)C1CCCN1C(=O)c1ccccc1I (stereo unspecified)	132% (inactive)
O=C1NC(=S)NC(=O)C1=Cc1cccc(C=C2C(=O)NC(=S)NC2=O)c1	108% (inactive)
Cn1c2c(Cl)c(Cl)ccc2c2cc(N)[nH]c(=O)c21	116% (inactive)
COc1ccc(-c2cnnc3c(-c4cccc(C(F)(F)F)c4)cnn23)cc1	54.6% (inactive)
O=C1Nc2c(ccc(Cl)c2Cl)/C1=C/c1ccc([N+](=O)[O-])cc1	99.1% (inactive)
COc1ccc(-c2nc(SCC(C)C)nc(N/N=C(/C)c3ccc(OC)c(OC)c3)c2C#N)cc1	103% (inactive)
NS(=O)(=O)c1cccc(NC(=O)C(=O)C2C(=O)Nc3ccccc32)c1 (stereo unspecified)	113% (inactive)
O=S(=O)(c1cccc(NC2=Nc3cccc4cccc2c34)c1)N1CCCC1	75.2% (inactive)
CCOC(=O)c1c(SC)nn(-c2cc(=O)[nH]c3ccc(Br)cc23)c1N	99% (inactive)
CC(=O)c1c[nH]c2ccc(-c3ccnc(Nc4ccc(NC(=O)C5CCCC5)c(CN5CCOCC5)c4)n3)cc12	-54.3% (active)
COc1ccc(/C=C(/c2ccccc2)[N+](=O)[O-])cc1	-49.7% (active)
O=C1Nc2c(ccc(Cl)c2Cl)/C1=C/c1ccccn1	104% (inactive)
CCN(CCNc1cc(OC)cc2cccnc12)CCc1ccccc1	101% (inactive)
COc1cc2nc(-c3ccc(C#N)cc3)[nH]c(=O)c2cc1OC	128% (inactive)
CCCOc1nc(SCCC)nc2c1cnn2-c1ccccc1	86.8% (inactive)
O=S(=O)(c1ccccc1)N1CCCc2ccccc21	103% (inactive)

SMILES	growth
O=C(Nc1ccc(Cl)cc1)Nc1ccc(Cl)c(Cl)c1	13.3% (inactive)
COc1cc(NCC(O)CN(CC(C)C)C2CCCC2)c2ncccc2c1 (stereo unspecified)	98.3% (inactive)
COc1ccc(Nn2c(SCC(=O)Nc3nc(-c4ccc(Cl)cc4)cs3)nc(C)c2C)cc1	90.5% (inactive)
COc1cccc2c1C(=O)c1c(O)c3c(c(O)c1C2=O)C[C@@](O)(C(=O)CO)C[C@@H]3O[C@H]1C[C@H](N)[C@@H](O)[C@H](C)O1	-72.9% (active)
Clc1ccc(N2N=C(c3cccc(Nc4ccncc4)c3)CC2c2ccc3c(c2)OCO3)cc1 (stereo unspecified)	94.4% (inactive)
O=C(N/N=C/c1ccncc1)c1ccccc1Nc1cccc(C(F)(F)F)c1	99.3% (inactive)
COc1ccc(Cc2nc3cc(OC)c(OC)cc3c(=O)[nH]2)cc1	105% (inactive)
COc1ccc(-c2c[nH]c(C(=O)O)c2-c2cc(OC)c3c(c2OC)OCO3)cc1	109% (inactive)
Clc1ccc(N2N=C(c3cccc(Nc4ccncc4)c3)CC2c2ccccc2)cc1 (stereo unspecified)	107% (inactive)
COc1ccc(Cn2nc(-c3cc(OC)c(OC)c(OC)c3)c3c2CCc2cnoc2-3)cc1OC	38% (inactive)
COc1cc2nnn3c4ncccc4c(N=O)c3c2cc1OC	101% (inactive)
Clc1nc(Cl)c2ncn(CC3(Cn4cnc5c(Cl)nc(Cl)nc54)COC3)c2n1	-76% (active)
C(=N\Nc1ncc(-c2cc3cc4c(cc3o2)OCO4)s1)/c1c[nH]c2ccccc12	51.3% (inactive)
COc1ccc(-c2nn(Cc3ccccc3)c3c2-c2oncc2CC3)cc1OC	125% (inactive)
COc1cc(/C=C/C(=O)c2c(C)oc3nc[nH]c(=O)c23)ccc1O	109% (inactive)
CCc1nc(C)cn1C(=O)OCc1nc2nc(Cl)nc(N3CCOCC3)c2[nH]1	-90.9% (active)
O=C(Nc1ccccc1)Oc1ccccc1-c1ccccc1	93.2% (inactive)
COc1ccc(C(O)c2cc3c(N)c(C(=O)Nc4ccccc4)sc3nc2C)cc1 (stereo unspecified)	9.47% (active)
CCC(C)N(CCNc1cc(OC)cc2cccnc12)CCC(C)C (stereo unspecified)	90% (inactive)

Tested on: EKVX NSCLC
Assay: as above
Details: 10 µM unless noted

SMILES	growth
O=C1Nc2ccccc2/C1=C\c1cccc(/C=C2/C(=O)Nc3ccccc32)n1	-37.9% (active)
COc1ccc(/C=N/NC(=O)c2cccc3cc[nH]c23)cc1O	32.1% (inactive)
CCN1C(=O)N(CC)C2C1NN=c1s/c(=C3\C(=O)Nc4ccccc43)c(=O)n12 (stereo unspecified)	65.3% (inactive)
CC(C)(O)C1CCCN1C(=O)c1ccccc1I (stereo unspecified)	97.7% (inactive)
O=C1NC(=S)NC(=O)C1=Cc1cccc(C=C2C(=O)NC(=S)NC2=O)c1	99.9% (inactive)
Cn1c2c(Cl)c(Cl)ccc2c2cc(N)[nH]c(=O)c21	59.9% (inactive)
COc1ccc(-c2cnnc3c(-c4cccc(C(F)(F)F)c4)cnn23)cc1	30.6% (inactive)
O=C1Nc2c(ccc(Cl)c2Cl)/C1=C/c1ccc([N+](=O)[O-])cc1	84.3% (inactive)
COc1ccc(-c2nc(SCC(C)C)nc(N/N=C(/C)c3ccc(OC)c(OC)c3)c2C#N)cc1	89.5% (inactive)
NS(=O)(=O)c1cccc(NC(=O)C(=O)C2C(=O)Nc3ccccc32)c1 (stereo unspecified)	76% (inactive)
O=S(=O)(c1cccc(NC2=Nc3cccc4cccc2c34)c1)N1CCCC1	62% (inactive)
CCOC(=O)c1c(SC)nn(-c2cc(=O)[nH]c3ccc(Br)cc23)c1N	88.2% (inactive)
CC(=O)c1c[nH]c2ccc(-c3ccnc(Nc4ccc(NC(=O)C5CCCC5)c(CN5CCOCC5)c4)n3)cc12	-47.3% (active)
COc1ccc(/C=C(/c2ccccc2)[N+](=O)[O-])cc1	-29.6% (active)
O=C1Nc2c(ccc(Cl)c2Cl)/C1=C/c1ccccn1	62.3% (inactive)
CCN(CCNc1cc(OC)cc2cccnc12)CCc1ccccc1	91.2% (inactive)
COc1cc2nc(-c3ccc(C#N)cc3)[nH]c(=O)c2cc1OC	98.7% (inactive)
CCCOc1nc(SCCC)nc2c1cnn2-c1ccccc1	97.3% (inactive)
O=S(=O)(c1ccccc1)N1CCCc2ccccc21	101% (inactive)

SMILES	growth
O=C(Nc1ccc(Cl)cc1)Nc1ccc(Cl)c(Cl)c1	18.8% (inactive)
COc1cc(NCC(O)CN(CC(C)C)C2CCCC2)c2ncccc2c1 (stereo unspecified)	83.2% (inactive)
COc1ccc(Nn2c(SCC(=O)Nc3nc(-c4ccc(Cl)cc4)cs3)nc(C)c2C)cc1	41.9% (inactive)
COc1cccc2c1C(=O)c1c(O)c3c(c(O)c1C2=O)C[C@@](O)(C(=O)CO)C[C@@H]3O[C@H]1C[C@H](N)[C@@H](O)[C@H](C)O1	3.85% (active)
Clc1ccc(N2N=C(c3cccc(Nc4ccncc4)c3)CC2c2ccc3c(c2)OCO3)cc1 (stereo unspecified)	74.8% (inactive)
O=C(N/N=C/c1ccncc1)c1ccccc1Nc1cccc(C(F)(F)F)c1	91.7% (inactive)
COc1ccc(Cc2nc3cc(OC)c(OC)cc3c(=O)[nH]2)cc1	105% (inactive)
COc1ccc(-c2c[nH]c(C(=O)O)c2-c2cc(OC)c3c(c2OC)OCO3)cc1	105% (inactive)
Clc1ccc(N2N=C(c3cccc(Nc4ccncc4)c3)CC2c2ccccc2)cc1 (stereo unspecified)	82.5% (inactive)
COc1ccc(Cn2nc(-c3cc(OC)c(OC)c(OC)c3)c3c2CCc2cnoc2-3)cc1OC	77.7% (inactive)
COc1cc2nnn3c4ncccc4c(N=O)c3c2cc1OC	106% (inactive)
Clc1nc(Cl)c2ncn(CC3(Cn4cnc5c(Cl)nc(Cl)nc54)COC3)c2n1	-71.6% (active)
C(=N\Nc1ncc(-c2cc3cc4c(cc3o2)OCO4)s1)/c1c[nH]c2ccccc12	5.32% (active)
COc1ccc(-c2nn(Cc3ccccc3)c3c2-c2oncc2CC3)cc1OC	67% (inactive)
COc1cc(/C=C/C(=O)c2c(C)oc3nc[nH]c(=O)c23)ccc1O	97.9% (inactive)
CCc1nc(C)cn1C(=O)OCc1nc2nc(Cl)nc(N3CCOCC3)c2[nH]1	48.2% (inactive)
O=C(Nc1ccccc1)Oc1ccccc1-c1ccccc1	96.5% (inactive)
COc1ccc(C(O)c2cc3c(N)c(C(=O)Nc4ccccc4)sc3nc2C)cc1 (stereo unspecified)	26% (inactive)
CCC(C)N(CCNc1cc(OC)cc2cccnc12)CCC(C)C (stereo unspecified)	92.2% (inactive)
